# Hit rate of the full screen: of about 3,400 compounds, about 840 (25%) were called active. Another 11% or so got no clear call; they are omitted. Only a sample is shown. Results with a measured potency or affinity are listed apart. A number with no mark means an inactive call.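 Rule for the calls: active = fitted half-maximal concentration of signal decrease at or below twice the sample's top tested concentration; inconclusive = flat curve between -70 and -30 percent, or poor fit; inactive = flat within 30 percent, signal rise, or potency above limit.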
# Assay: inhibitors of Toxoplasma growth in IFN-γ-primed HeLa – cell-based, ME49Luc, luciferase, 72 h, dose response (AID 1259418)
# Conditions: T. gondii ME49Luc in IFN-y HeLa, stronger effect = lower value, -100% = high-dose IFN-γ control wells; at 19.5 µM unless noted
row,SMILES,max activity
1,Cc1ccc(NC(=O)COc2nc(C)nc3ccccc23)c(C)c1,13.8% [at 0.68 µM]
2,COc1ccc(-c2nc(Nc3ccc(F)c(Cl)c3)c3ccccc3n2)cc1,19.7%
3,CO[C@H]1CCN(c2ccc(C)nn2)[C@H]1Cc1cnn(C)c1,-9.84% [at 1.2 µM]
4,Cc1nc(-c2ccc(F)cc2)sc1-c1ccc(SCc2ccccc2Cl)nn1,10% [at 0.16 µM]
5,Cc1ccc(-c2nc(Cn3nnc(-c4nc(-c5ccccc5Cl)no4)c3C)c(C)o2)cc1,-11.4% [at 2.6 µM]
6,CC(CCc1ccccc1)Nc1nc(-c2ccc(Cl)cc2)nc2ccccc12 (stereo not drawn),-14.3% [at 5 µM]
7,COc1ccc(-c2nc(N3CCN(c4cccc(C)c4C)CC3)c3ccccc3n2)cc1,17%
8,CCCNC(=O)N1CCc2nc(-c3ccc(C)cc3)sc2C1,-30.1% [at 0.16 µM]
9,Cc1ccc(-c2nc3c(s2)CN(C(=O)NCc2ccccc2)CC3)cc1,-24.6% [at 0.35 µM]
10,O=C(Nc1ccc(-c2nc(-c3ccccc3)co2)cc1)c1ccccc1F,-7.4% [at 10 µM]
11,COCCN1C(=O)CCC12CCC(NC(=O)c1cc(C)on1)CC2 (stereo not drawn),12.8%
12,Cc1cc(C)c(S(=O)(=O)N2CCC3(CC2)NCCN=C3NC2CCCC2)cc1C,-17.7%
13,Cc1ccc(S(=O)(=O)N2CCC3(CC2)NCCN=C3NC2CCCC2)cc1C,15.2% [at 1.35 µM]
14,Cc1cc(C)cc(S(=O)(=O)N2CCC3(CC2)NCCN=C3NC2CCCC2)c1,8.57% [at 0.35 µM]
15,CCOc1ccc(-c2ccc(OCCNC(=O)c3sc(-c4ccccc4)nc3C)nn2)cc1,10.6%
16,O=C(CCn1cnc2cc(-c3noc(Cc4c[nH]c5ccccc45)n3)ccc21)N1CCCC1,27.3%
17,CCCC(=O)Nc1ccc(-c2nc(-c3ccc(C)cc3C)co2)cc1,-18.1% [at 1.35 µM]
18,O=C(COc1ccc(F)cc1)Nc1ccc2c(c1)CCC(=O)N2,-4.48% [at 1.35 µM]
19,Cc1cccc(C(=O)Nc2ccc(-c3nc(-c4ccccc4)co3)cc2)c1,70.1%
20,COc1ccc(-c2nc(Cn3nnc(-c4nc(-c5ccc(SC)cc5)no4)c3C)c(C)o2)cc1,-6.45% [at 5 µM]
21,Cc1cccc(S(=O)(=O)N2CC[C@@H]3[C@H](CO)Nc4ccc(-c5ccccc5F)cc4[C@@H]32)c1,25.7% [at 10 µM]
22,O=S(=O)(c1ccccc1F)N1CC[C@H]2[C@H](CO)Nc3ccc(C4=CCCCC4)cc3[C@H]21,39.3% [at 10 µM]
23,COc1ccccc1S(=O)(=O)N1CC[C@H]2[C@H](CO)Nc3ccc(-c4ccc(C#N)cc4)cc3[C@H]21,23% [at 21 µM]
24,O=S(=O)(c1ccccc1F)N1CC[C@@H]2[C@@H](CO)Nc3ccc(C4=CCCCC4)cc3[C@@H]21,37.4% [at 10 µM]
25,O=S(=O)(c1ccccc1F)N1CC[C@@H]2[C@H](CO)Nc3ccc(C4=CCCCC4)cc3[C@@H]21,7.48% [at 10 µM]

row,SMILES,max activity
1,CC(=O)NCC(=O)N1CCC2(CC1)CC(c1ccccc1)C(=O)N2 (stereo not drawn),28.8%
2,COc1ccc(NC(=O)Nc2ccc(-c3nc(-c4cc(C)ccc4C)co3)cc2)c(OC)c1,9.16% [at 5 µM]
3,CS(=O)(=O)NCc1cnc2n1CCN(Cc1cccs1)CC2,48.8%
4,CCN1C(=O)CCc2cc(NC(=O)Cc3ccccc3Cl)ccc21,-5.27% [at 0.16 µM]
5,COc1ccc(-c2nc(NCCC3=CCCCC3)c3ccccc3n2)cc1,-27.2% [at 1.35 µM]
6,CN1[C@@H]2Cn3c(ccc(/C=C/c4ccccc4)c3=O)[C@H]1[C@@H](C(=O)NC1Cc3ccccc3C1)[C@@H]2CO,15.2% [at 5 µM]
7,Cc1ccc2c(c1C)-n1cccc1C1(CCN(C(=O)c3ccco3)CC1)N2,10.9% [at 0.16 µM]
8,Cc1ccc(-c2nc(CSc3nc4c(c(=O)[nH]3)CN(Cc3ccccc3)CC4)c(C)o2)cc1,-18% [at 0.68 µM]
9,Cc1oc(-c2ccccc2)nc1CSc1nc2c(c(=O)[nH]1)CN(Cc1ccc(Cl)cc1)CC2,14.5% [at 0.16 µM]
10,COc1ccc(CN2CCc3nc(SCc4nc(-c5ccc(C)cc5)oc4C)[nH]c(=O)c3C2)cc1,16.3%
11,Cc1ccc(-c2nc(CSc3nc4c(c(=O)[nH]3)CN(Cc3ccc(F)cc3)CC4)c(C)o2)cc1,26% [at 0.16 µM]
12,Cc1nc(-c2ccc(F)cc2)sc1-c1ccc(SCCN2CCOCC2)nn1,231%
13,O=C(Nc1ccc(F)cc1)Nc1ccc(-c2nc(-c3cccc(Br)c3)co2)cc1,4.84% [at 10 µM]
14,COc1ccc(-c2nc(N3CCCC(C)C3)c3ccccc3n2)cc1 (stereo not drawn),20.4% [at 1.35 µM]
15,O=C(CCC1N=C2c3ccccc3N=C(SCc3cc(=O)n4ccccc4n3)N2C1=O)NCc1ccc2c(c1)OCO2 (stereo not drawn),14.1% [at 0.35 µM]
16,CCOC(=O)CSC1=Nc2ccccc2C2=NC(CCC(=O)NCc3cccs3)C(=O)N12 (stereo not drawn),13.6% [at 10 µM]
17,Cc1ccc(CSC2=Nc3ccccc3C3=NC(CC(=O)NCc4cccs4)C(=O)N23)c(C)c1 (stereo not drawn),21.5% [at 0.68 µM]
18,O=C(CCC1N=C2c3ccccc3N=C(SCc3cc(=O)n4ccccc4n3)N2C1=O)NCc1cccs1 (stereo not drawn),13.4% [at 0.16 µM]
19,O=C(CC1N=C2c3ccccc3N=C(SCc3cc(=O)n4cc(Cl)ccc4n3)N2C1=O)NCc1cccs1 (stereo not drawn),41.3% [at 0.35 µM]
20,COc1ccccc1CNC(=O)CC1N=C2c3ccccc3N=C(SCc3ccc(F)cc3)N2C1=O (stereo not drawn),11.2% [at 10 µM]
21,Cc1c(Cl)cccc1NC(=O)CN1CCC2(CC1)N=C(c1ccc(F)cc1)C(=O)N2,-21.7% [at 1.35 µM]
22,Cc1ccc(CC(=O)Nc2ccc(-c3nc(-c4ccc(C)cc4)co3)cc2)cc1,19.1% [at 10 µM]
23,Cc1oc(-c2ccccc2)nc1Cn1nnc(-c2nc(-c3ccc(Cl)c(F)c3)no2)c1C,7.02%
24,Cc1cccc(C2=NC3(CCN(CC(=O)Nc4ccc(C)c(F)c4)CC3)NC2=O)c1,-23%
25,N#Cc1c(N2C[C@@H]3NCCO[C@H]3C2)c(F)cc2c(=O)c(C(=O)O)cn(C3CC3)c12,13.7%

row,SMILES,max activity
1,COC(=O)Cn1cc(CN2CCCC2c2cc(C(C)C)on2)c2cc(OC)ccc21 (stereo not drawn),14.7%
2,COc1ccc2c(c1)NC1(CCN(C(=O)Cc3ccc(C)cc3)CC1)c1cccn1-2,5.57% [at 0.35 µM]
3,CCCCc1ccc(Nc2ncnc3c2cnn3-c2ccc(Cl)cc2)cc1,-18.1% [at 5 µM]
4,Cc1cccc(-c2nc(CN3CCc4c(sc5c4CCCC5)C3c3ccccc3)c(C)o2)c1 (stereo not drawn),18.5%
5,O=C(CCC1N=C2c3ccccc3N=C(SCc3ccc(Cl)cc3)N2C1=O)NCc1ccc2c(c1)OCO2 (stereo not drawn),-24.4% [at 0.35 µM]
6,O=C(CCC1N=C2c3ccccc3N=C(SCc3ccc(F)cc3)N2C1=O)NCc1cccs1 (stereo not drawn),11.9% [at 1.35 µM]
7,O=C(CC1N=C2c3ccccc3N=C(SCc3ccc(Cl)cc3)N2C1=O)NC1CCCCC1 (stereo not drawn),-16.8% [at 0.35 µM]
8,Cc1ccc(CSC2=Nc3ccccc3C3=NC(CC(=O)NCc4cccs4)C(=O)N23)cc1 (stereo not drawn),21.6% [at 2.6 µM]
9,O=C(CCC1N=C2c3ccccc3N=C(SCc3ccccc3F)N2C1=O)NCc1ccc2c(c1)OCO2 (stereo not drawn),17.7% [at 0.16 µM]
10,Cc1ccc2c(c1)cc(S(=O)(=O)c1ccccc1)c(=O)n2CC(=O)NC1CCCC1,-10.6% [at 0.35 µM]
11,COc1ccc(CNC(=O)Nc2ccc(-c3nc(-c4ccccc4)co3)cc2)cc1,134%
12,O=C(Cc1ccccc1)N1CCC2(CC1)Nc1cc(F)ccc1-n1cccc12,8.98% [at 0.68 µM]
13,COc1ccccc1CNC(=O)CCC1N=C2c3ccccc3N=C(SCC#N)N2C1=O (stereo not drawn),14.4% [at 1.35 µM]
14,C=CCNc1ncnc2c1cnn2-c1ccc(Cl)cc1,134% [at 0.35 µM]
15,CCOC(=O)CC(=O)Nc1ccc(-c2nc(-c3cc(C)ccc3C)co2)cc1,-6.71% [at 0.35 µM]
16,CCC(C(=O)N1CCC2(CC1)Nc1ccc(C)c(C)c1-n1cccc12)c1ccccc1 (stereo not drawn),8.62% [at 2.6 µM]
17,CCN1CCCC1CNC(=O)Cn1cccc1-c1nc(-c2ccccc2)cs1 (stereo not drawn),-11%
18,CCOC(=O)C1CCCN(C(=O)Cn2cccc2-c2nc(-c3ccc(C)cc3)cs2)C1 (stereo not drawn),-28.8%
19,CCOC(=O)C1CCN(C(=O)Cn2cccc2-c2nc(-c3ccc(C)cc3)cs2)CC1,11.7%
20,Cc1ccc(-c2csc(-c3cccn3CC(=O)N3CCC(N4CCCCC4)CC3)n2)cc1,6.16% [at 0.16 µM]
21,COCCN1CCc2nc(SCc3nc(-c4ccc(OC)c(OC)c4)oc3C)[nH]c(=O)c2C1,34.3% [at 10 µM]
22,CN1C(=O)CCc2cc(NC(=O)c3cccs3)ccc21,71.4%
23,Cc1ccc(C)c(NC(=O)N2CCN(Cc3nc(-c4ccccc4C)oc3C)CC2)c1,4.41% [at 2.6 µM]
